Assay results taken from PubChem BioAssay (EPA / NIEHS).
Results filed as inconclusive are left out. Active and inactive are the calls of the source. Rule for the calls, unless noted: active = hit-call score of the fitted dose curve at least 0.9, where 1 is the maximum; inactive = score below 0.9.

Tests used:
[1] = CCTE_Shafer_MEA_dev_firing_rate_mean: CCTE's Neural Network Formation Assay for Mean Firing Rate, Shafer Lab (AID 2284031)
How it was run: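 Rat primary cortical neurons were seeded on multielectrode arrays and treated from plating through day 12, with redosing at each feed. Spontaneous spiking was recorded four times; mean firing rate AUC was fitted downward against DMSO.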

[2] = CCTE_Shafer_MEA_dev_per_burst_spike_percent: CCTE's Neural Network Formation Assay for Percent of Spikes in a Burst, Shafer Lab (AID 2284032);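 note: fitted as a decrease in burst spike percentage below DMSO baseline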
How it was run: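 Rat primary cortical neurons on 16-electrode MEA wells, dosed from plating day 0 for 12 days with renewal on DIV 5 and 9; spikes-in-bursts percentage averaged over bursting electrodes, collapsed as AUC across days 5, 7, 9, 12; loss direction versus DMSO.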

[3] = CCTE_Shafer_MEA_dev_active_electrodes_number: CCTE's Neural Network Formation Assay for Number of Active Electrodes, Shafer Lab (AID 2284040; active = hit-call score of the fitted dose curve at least 0.9, where 1 is the maximum;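 note: potency for loss of active electrodes versus DMSO so lower counts are hits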)
How it was run: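 Primary rat cortical neurons on 16-electrode MEA wells, exposed from day 0 through day 12 with compound renewed at DIV 5 and 9 feeds. Active electrodes (mean firing ≥5 spikes/min) counted at DIV 5, 7, 9, 12; trapezoidal AUC across days, loss-of-signal versus DMSO.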

[4] = CCTE_Shafer_MEA_dev_burst_rate: CCTE's Neural Network Formation Assay for Burst Rate, Shafer Lab (AID 2284042)
How it was run: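 Primary rat cortical neurons on PEI-coated 48-well MEA plates (laminin added with cells at plating) (16 electrodes/well), exposed from plating to day 12, dosing renewed at DIV 5 and 9. Burst rate averaged over active electrodes, recorded DIV 5, 7, 9, 12, summarized as AUC; loss versus DMSO.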

[5] = CCTE_Shafer_MEA_dev_bursting_electrodes_number: CCTE's Neural Network Formation Assay for Number of Bursting Electrodes, Shafer Lab (AID 2284043; active = hit-call score of the fitted dose curve at least 0.9, where 1 is the maximum;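 note: potency is for loss of bursting electrodes relative to DMSO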)
How it was run: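 Read-out is the per-well number of electrodes bursting at least once every 2 minutes, recorded on days 5, 7, 9 and 12 and collapsed by trapezoidal area under the curve. Cultures were primary rat cortical neurons on MEA plates, treated continuously from plating.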

[6] = CCTE_Shafer_MEA_dev_per_burst_interspike_interval: CCTE's Neural Network Formation Assay for Burst Interspike Interval, Shafer Lab (AID 2284044);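 note: potency for a decrease of within-burst interspike interval below DMSO level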
How it was run: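 Readout is the average time between spikes inside single-electrode bursts, taken as a well mean across bursting electrodes. Cortical neurons from rat developed networks on MEA plates under continuous 12-day exposure; recordings on days 5, 7, 9 and 12 were integrated by trapezoidal AUC.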

[7] = CCTE_Shafer_MEA_dev_interburst_interval_mean: CCTE's Neural Network Formation Assay for Mean Interburst Interval, Shafer Lab (AID 2284046);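 note: well-mean interburst interval of bursting electrodes as AUC over four recording days; curve fitted for decrease in interburst interval relative to DMSO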
How it was run: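 Recordings on days 5, 7, 9 and 12 give well-mean interburst interval across actively bursting electrodes, summarized as area under the curve. Cultures: rat cortical neurons, continuous exposure from day 0, compound renewed at feeds; decrease analyzed versus DMSO.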

[8] = CCTE_Shafer_MEA_dev_inter_network_spike_interval_mean: CCTE's Neural Network Formation Assay for Mean Inter-network Spike Interval, Shafer Lab (AID 2284047)
How it was run: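 Primary rat cortical neurons on 16-electrode MEA wells, exposed from plating day 0 through DIV 12, compound renewed at DIV 5 and 9 media changes. Mean interval between network-spike peaks recorded DIV 5, 7, 9, 12; collapsed as trapezoidal AUC, fitted downward versus DMSO.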

[9] = CCTE_Shafer_MEA_dev_network_spike_number: CCTE's Neural Network Formation Assay for Number of Network Spikes, Shafer Lab (AID 2284048)
How it was run: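 Developing networks of primary rat cortical neurons are treated over 12 days starting at plating, with media and compound fully replaced on DIV 5 and 9. Network spike counts from four recording days are integrated as trapezoidal AUC.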

[10] = CCTE_Shafer_MEA_dev_network_spike_peak: CCTE's Neural Network Formation Assay for Mean Number of Electrodes in Network Spike, Shafer Lab (AID 2284049);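 note: fitted for loss of signal meaning fewer electrodes in network spikes than DMSO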
How it was run: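 Rat cortical primary culture, 1.5 x 10^5 cells/well, 48-well MEA (16 electrodes/well). Dosing day 0 through DIV 12, full media/compound exchange DIV 5, 9. AxIS adaptive spike detection; AUC over days 5/7/9/12; loss-of-signal vs DMSO.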

[11] = CCTE_Shafer_MEA_dev_network_spike_duration_std: CCTE's Neural Network Formation Assay for Standard Deviation of Network Spike Duration, Shafer Lab (AID 2284052);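 note: area under curve of spike duration SD across recording days 5 to 12; hits are decreases in network spike duration SD versus DMSO vehicle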
How it was run: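 Primary rat cortical neurons on PEI-coated 16-electrode MEA wells, exposed from plating day 0 through day 12 with compound renewed at DIV 5 and 9. Network spike duration SD recorded on days 5, 7, 9, 12, collapsed as trapezoidal AUC; loss-of-signal fit versus DMSO.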

[12] = CCTE_Shafer_MEA_dev_per_network_spike_spike_number_mean: CCTE's Neural Network Formation Assay for Mean Number of Spikes in a Network Spike, Shafer Lab (AID 2284053);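 note: fitted as decrease in spikes per network spike relative to DMSO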
How it was run: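 Primary rat cortical neurons on 48-well, 16-electrode MEA plates were exposed from plating to DIV 12, with dosing renewed on DIV 5 and 9. Spikes per network spike (0.05 s peak window) were recorded on DIV 5, 7, 9 and 12 and collapsed as trapezoidal AUC versus DMSO.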

[13] = CCTE_Shafer_MEA_dev_per_network_spike_spike_percent: CCTE's Neural Network Formation Assay for Percent of Spikes in a Network Spike, Shafer Lab (AID 2284054)
How it was run: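 Rat primary cortical cultures, 1.5 x 10^5 cells/well on MEA. Continuous compound exposure d0–12, medium/compound renewed DIV 5, 9. Network-spike spike % (0.05 s peak window), AUC over 4 recordings, DMSO baseline.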

[14] = CCTE_Shafer_MEA_dev_LDH: CCTE's Lactate Dehydrogenase Assay for Cytotoxicity in the Neural Network Formation Assay, Shafer Lab (AID 2284068; active = hit-call score of the fitted dose curve at least 0.9, where 1 is the maximum;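 note: exposure for twelve days from plating with re-dosing on DIV 5 and 9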)
How it was run: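 Primary rat cortical neurons were plated on PEI/laminin MEA plates and exposed from day 0 for twelve days, with compound renewed at DIV 5 and 9. Cytotoxicity was determined by spectrophotometric LDH assay relative to DMSO.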

[15] = CCTE_Shafer_MEA_dev_AB: CCTE's Alamar Blue Assay for Cytotoxicity in the Neural Network Formation Assay, Shafer Lab (AID 2284083; active = hit-call score of the fitted dose curve at least 0.9, where 1 is the maximum;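 note: twelve days of exposure from plating with re-dosing on DIV 5 and 9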)
How it was run: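 Primary rat cortical neurons on PEI-coated 48-well MEA plates, 1.5 x 10^5 cells/well in laminin drop; compound exposure from day 0 of plating for twelve days, renewed at medium changes on DIV 5 and 9. Viability read as resazurin reduction by fluorescence, relative to DMSO.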

[16] = UKN2_HCS_IMR90_neural_migration: University of Konstanz (UKN) Leist Lab Neural Crest Cell Migration Assay in human induced IMR90 Pluripotent Stem Cells (UKN2) (AID 2284204); conditions: actives raise or lower the signal
How it was run: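 Migration of human IMR90-derived neural crest cells into a stopper-defined gap is imaged after 24 h chemical treatment. Activity is fitted bidirectionally relative to DMSO.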

[17] = IUF_NPC1b_proliferation_BrdU_72hr: Leibniz Research Institute for Environmental Medicine (IUF) 72-hour Neural Progenitor Cell Bromodeoxyuridine (BrdU) Proliferation Assay (NPC1b) (AID 2284207)
How it was run: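 Proliferation of primary human neural progenitor cells: 72 h compound treatment at 37C, 5% CO2, pH 7.2-7.6, in EGF/FGF-containing medium. Readout is BrdU uptake (last 16 h) by chemiluminescent ELISA, normalised to DMSO.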

[18] = IUF_NPC1a_proliferation_area_72hr: Leibniz Research Institute for Environmental Medicine (IUF) 72-hour Neural Progenitor Cell Proliferation Area Assay (NPC1a) (AID 2284208)
How it was run: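 hNPC spheres (human fetal cortex, GW 16-19), one per poly-Hema U-bottom well; EGF+FGF medium; dosed day 0, no re-dosing; 72 h, 37C, 5% CO2; phase-contrast sphere area; DMSO = baseline; minus-GF = positive ctrl.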

[19] = IUF_NPC1_viability_72hr: Viability Assessment at 72 hours in the Leibniz Research Institute for Environmental Medicine (IUF) Neural Progenitor Cell Proliferation Assay (NPC1) (AID 2284209)
How it was run: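 hNPC spheres, 1/well, EGF+FGF medium, 37C/5% CO2; dosed day 0, 72 h, no re-dosing. Resazurin reduction (alamar blue) fluorescence; DMSO = negative control/baseline; growth-factor-free wells as positive control.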

[20] = CCTE_Mundy_HCI_Cortical_Synap_Neur_Matur_NeuriteSpotCountPerNeuriteLength: CCTE's Synaptogenesis and Neurite Maturation Assay in rat cortical cells for Neurite Spot Count per Neurite Length, Mundy Lab (AID 2284210)
How it was run: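 Primary rat cortical neurons, compound exposure DIV 7–12, 288.33 h endpoint. Hoechst, anti-MAP2 and anti-synaptophysin labelling; neurite-associated puncta per neurite length scored by automated imaging relative to DMSO controls.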

[21] = CCTE_Mundy_HCI_Cortical_Synap_Neur_Matur_BPCount: CCTE's Synaptogenesis and Neurite Maturation Assay in rat cortical cells for Branch Point Count, Mundy Lab (AID 2284211)
How it was run: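 Rat primary cortical cultures, AraC added DIV 5; chemicals dosed DIV 7 through DIV 12. Fixed cells stained for MAP2, synaptophysin and Hoechst; neurite branch points counted by automated high-content imaging, fitted relative to DMSO.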

[22] = CCTE_Mundy_HCI_Cortical_NOG_NeuriteCount: CCTE's Neurite Outgrowth Assay in rat cortical cells for Neurite Count, Mundy Lab (AID 2284212);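 note: cells fixed about two days after chemical exposure began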
How it was run: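 Neurite number per cell from high-content imaging of betaIII-tubulin immunostaining, with Hoechst nuclear counterstain.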

Measured: AC50

CC(C)O
active: [2] 10.2 µM | [3] 7.59 µM | [5] 11.8 µM | [6] 10.2 µM | [10] 8.39 µM | [12] 5.31 µM | [17] 91.7 µM
inactive: all other assays above
